Reference: the supplement of paper PMC13380429

System: Vero E6 infected with SARS-CoV-2
Experiment: inhibition of SARS-CoV-2 cytopathic effect; higher = more antiviral protection, active = above 15
Settings: 48 h

Measured: inhibition of SARS-CoV-2 cytopathic effect

CCOC(=O)[C@]12CC1/C(=N\O)c1ccccc1O2 (stereo not given in full)
inactive: 1 nM 1.49% | 8.33 nM -0.95% | 100 nM -1.19% | 833.33 nM -3.34% | 10000 nM -1.39%

COc1ccc(S(=O)(=O)N2c3ccc(Cl)cc3[C@](O)(c3ccccc3Cl)[C@@H]2C(=O)N2CCC[C@H]2C(N)=O)cc1OC [relcovaptan]
inactive: 1 nM -0.27% | 8.33 nM -0.84% | 100 nM 0.53% | 833.33 nM 1.63% | 10000 nM 2.72%

CCC(=O)O[C@H]1[C@H](O[C@@H]2[C@@H](C)[C@H](O[C@H]3C[C@@](C)(OC)[C@@H](O)[C@H](C)O3)[C@@H](C)C(=O)O[C@H](CC)[C@@](C)(O)[C@H](O)[C@@H](C)C(=O)[C@H](C)C[C@@]2(C)O)O[C@H](C)C[C@@H]1N(C)C [erythromycin-estolate]
inactive: 1 nM -0.2% | 8.33 nM 1.07% | 100 nM 2.51% | 833.33 nM 2.85% | 10000 nM -0.99%

O=C(Cc1cccc(OC(F)(F)F)c1)Nc1ccc(CCCCc2nnc(NC(=O)Cc3ccccn3)s2)nn1
inactive: 1 nM -1.49% | 8.33 nM -0.26% | 100 nM -1.18% | 833.33 nM -5.17% | 10000 nM -3.68%

C=C[C@](C)(O)CC[C@@H]1[C@@]2(C)CCCC(C)(C)[C@@H]2CC[C@@]1(C)O [sclareol]
inactive: 1 nM 0.36% | 8.33 nM -0.46% | 100 nM -0.66% | 833.33 nM -1.37% | 10000 nM -4.46%

CCN1CCC(n2cc(CNc3cc(Cl)c4ncc(C#N)c(Nc5ccc(F)c(Cl)c5)c4c3)nn2)CC1 [cot-inhibitor-2]
inactive: 1 nM 0.26% | 8.33 nM -1.48% | 100 nM 0.28% | 833.33 nM -0.75% | 10000 nM 14%
